Only some compounds are listed: those with a hit (about 3.5% of all), similar ones and a draw of the others.
mHTT CaM bind – inhibitors of human mutant huntingtin-calmodulin interaction | AlphaScreen His-mHTT/GST-CaM binding, luminescence | actives 3.6% (n = 190,000) | P42858 | inhibition, % at 15 µM;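 note: 0% = both proteins with DMSO and 100% = one protein alone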
Pf apPOL block – Pf-apPOL DNA polymerase inhibition; Recombinant Pf-apPOL, molecular beacon fluorescence, 1.5 h; inhibition, % at 10 µM; actives 0.25% (n = 210,000)
* = called active by the depositor; . = not tested or not shown. Cut-off read from the data, not from the text of the source: active = inhibition above about 50%; inactive = the rest.

SMILES | mHTT CaM bind | Pf apPOL block
CC(=O)N1c2c(C)cccc2C(C)CC12CCCCCC2 (stereo unspecified) | -31.0 | -2.5
COc1ccc(CN2CC[C@H]3C=CC[C@@H](C(=O)O)[C@H]3C2=O)cc1OC | 3.1 | -2.5
CCOCCCNC(=O)c1cnn2c(C)c(Cc3ccc(Cl)cc3)c(C)nc12 | 65.0* | -17.8
Cc1cccc(S(=O)(=O)NC2CCN(c3ccccc3)C2=O)c1 (stereo unspecified) | -15.5 | 59.8*
Cc1ccc(C2=N/C(=C\c3ccccc3Cl)C(=O)O2)cc1[N+](=O)[O-] | 5.0 | 2.4
CCC(Sc1nc2n[nH]c(C)c2c(=N)n1-c1ccc(Cl)c(C)c1)C(=O)NCCOC (stereo unspecified) | 52.0* | -5.1
O=C(CSc1nc2c(cnn2-c2ccccc2)c(=O)[nH]1)Nc1cccc([N+](=O)[O-])c1 | -14.8 | 0.1
N#Cc1cc2c(N)c(C(=O)c3ccc(Cl)cc3)sc2nc1N | 11.0 | -10.7
CCN(CC)c1ccc(C2C(C(=O)Nc3ccccn3)=C(C)NC3=C2C(=O)CCC3)cc1 (stereo unspecified) | 15.0 | -2.4
O=C(O)C1=CC(=C(c2ccc(O)c(C(=O)O)c2)c2ccc(O)c(C(=O)O)c2)C=CC1=O | . | 92.1*
COc1ccc(C2=NN(C(=O)CCCC(=O)O)C(c3ccccc3OC)C2)cc1OC (stereo unspecified) | 7.1 | -11.7
C=C(C)COc1ccc2cc(-c3ccc(OC)cc3)c(=O)oc2c1 | -14.3 | -4.7
COc1ccc(OC)c(NC(=O)N2CCc3nc[nH]c3C2)c1 | 19.4 | -0.5
COc1ncccc1CN(C)C(=O)c1cnccn1 | -5.3 | 2.3
OCCN(CCO)CC(O)COCC12CC3CC(CC(C3)C1)C2 (stereo unspecified) | 100.1* | -3.3
Cc1ccc(C2CC(c3cccn3C)=NN2C(=O)CN(C)C(=O)C(C)C)cc1 (stereo unspecified) | 62.1* | -5.2
COC(=O)CN1C(=O)C(=Cc2ccc(O)c(OC)c2)SC1=S | 57.6* | -17.7
COc1cc(NC(=O)c2cn(-c3ccc(C)c(C)c3)c(=O)c3ccccc23)cc(OC)c1OC | -7.0 | -5.2
COc1cc(C2NC(C(=O)O)CS2)ccc1C (stereo unspecified) | -9.0 | -5.1
O=C(O)CN1C(=O)C(=Cc2ccccc2O)SC1=S | 17.2 | 0.1
O=c1cc(O)n(-c2ccccc2)[nH]1 | 20.3 | 53.3*
COc1ccc(NC(=O)Cn2ccc3c(=O)[nH]ccc32)cc1 | 17.5 | 52.6*
Cc1cccc(C(=O)N2CCc3cn(C)c4cccc(c34)C2)c1 | 19.0 | -6.9
Cn1nc(C(=O)NCc2ccc3c(c2)OCO3)c2c1CCN(C(=O)c1ccco1)C2 | -3.5 | -8.5
c1ccc(CNc2nc(-c3ccncc3)nc3c2CCC3)nc1 | 6.5 | -14.1
SMILES | mHTT CaM bind | Pf apPOL block
Cc1ccc(C(=O)C=Cc2ccccc2C(=O)O)cc1 | -7.1 | -5.7
COc1cccc(S(=O)(=O)Nc2cccc(C(F)(F)F)c2)c1 | -27.1 | -8.7
O=C1OCCN1C(=O)[C@H]1[C@H](c2ccc(F)cc2)C(c2ccc(F)cc2)=NN1c1ccccc1 | 23.9 | 0.8
Oc1c(CN2CCCCC2)cc(Cl)c2cccnc12 | 100.0* | -6.9
COc1cccc2sc(N(CC3CCCO3)C(=O)c3cnn(-c4ccccc4)c3C)nc12 (stereo unspecified) | 4.1 | -17.4
Cc1ccc(N(C)S(=O)(=O)c2ccc3[nH]cc(C(=O)N4CCCCCC4)c(=O)c3c2)cc1C | 58.0* | -7.1
CC(=O)c1cccc(NC(=O)c2cnn3cccnc23)c1 | 2.0 | 0.3
Fc1cccc2c1NC(c1ccc(Cl)cc1)C1CC=CC21 (stereo unspecified) | 59.0* | 2.2
Cc1ccc(C)c(C2C(C#N)=C(N)Oc3cc(N)ccc32)c1 (stereo unspecified) | 9.4 | -9.1
CCCN1C(=O)/C(=C\c2nc3ccccc3c(=O)[nH]2)c2cc(Br)ccc21 | 68.0* | 3.6
Cc1ccc(-c2csc(-c3cccn3CC(=O)NC3CC3)n2)cc1 | -1.2 | -5.0
COc1cc(C=Nc2ccc(C)cc2O)ccc1O | 77.0* | -4.1
O=C(CCC1CCCCC1)NCc1ccc2[nH]c3c(c2c1)CCCC3 | 98.4* | -6.8
Cc1sc2ccn(Cc3ccc(F)cc3)c(=O)c2c1C(=O)N1CCOCC1 | 11.9 | 0.7
COc1ccc2c(c1)CCC1C2=NN(C(C)=O)C1c1cccc([N+](=O)[O-])c1 (stereo unspecified) | 26.0 | 0.2
COc1ccc(C=CC(=O)c2ccc(O)cc2)cc1OC | 4.1 | -0.8
CCOc1ccc(C2=C/C(=C\c3cccs3)C(=O)O2)cc1 | 9.0 | 52.4*
Cc1sc2nc(SCC(=O)c3ccc(O)c(O)c3)[nH]c(=O)c2c1C | 68.0* | -0.7
COCCN=C1Nc2ccccc2CNC12CCN(C(=O)Cc1cccc(C)c1)C2 (stereo unspecified) | 19.6 | -3.4
CCCCOc1ccc(-c2[nH]ncc2Oc2ccccc2)c(O)c1 | 93.0* | -9.9
Cc1ccccc1-n1[nH]c(C)c(C=Nc2cc([N+](=O)[O-])cc([N+](=O)[O-])c2O)c1=O | 53.0* | -1.5
CCCCNC(=O)C1CCCN(c2nnc3cccc(C)n23)C1 (stereo unspecified) | -2.6 | -2.2
O=C1CCC(c2ccccc2)N1C(=O)c1ccc(Cl)cc1 (stereo unspecified) | -9.0 | -3.9
O=C(C1CC1)N1CCCN(C2CCN(Cc3ccccc3)C2=O)CC1 (stereo unspecified) | 18.5 | 4.6
O=C1CCCC2=C1C(c1ccncc1)n1nc(-c3cccc(Cl)c3)nc1N2 (stereo unspecified) | 55.5* | -2.7
SMILES | mHTT CaM bind | Pf apPOL block
CCCCCCN1C[C@H](O)[C@@H](n2cc(-c3ccc(F)cc3)nn2)C[C@@H]1c1ccccc1 | 4.4 | -3.6
CC1(C)Cc2nc3sc(C(=O)O)c(N)c3cc2CS1 | 51.0* | 0.5
CCOc1cc(/C=C2\C(=O)ON=C2C)cc(Br)c1OCc1ccc(F)cc1 | 75.0* | -3.7
O=c1oc2ccccc2cc1-c1csc(NC2CCCCC2)n1 | -93.0 | -5.2
Cc1ccc(-n2nc3c(c2NC(=O)c2cccc(Cl)c2)CSC3)cc1 | 3.0 | 5.6
COc1ccccc1Oc1ccc2c(c1)C(=O)N(c1cccc3ncccc13)C2=O | 75.0* | -4.9
CCNC(=O)c1cc2sc(C)cc2n1CC | -2.0 | -6.2
CCOc1ccc(CN2CCc3nc(Nc4ccc5c(c4)OCO5)ncc3C2)cc1OC | 31.2 | 2.4
COC(=O)COc1ccc2c(c1)OC(=Cc1ccc(OC)cc1OC)C2=O | -12.6 | -1.0
COc1ccc(NC(=O)C(=O)NCC2CCN(Cc3cc(C)oc3C)CC2)cc1Cl | -2.3 | -7.2
COc1ccc(-c2c(C)[nH]n3c(=O)cc(-c4ccccc4)nc23)cc1 | 73.0* | 1.7
COc1ccc2c(c1)NC(C)(C)C=C2C | 17.9 | .
CCNC(=O)C1CCN(c2cc(SCC(=O)Nc3ccccc3OCC)ncn2)CC1 | -2.6 | -0.2
CCCOc1ccc(/C=C2\C(=O)ON=C2C)cc1OCC | 85.0* | 1.4
S=c1oc(-c2cccs2)nn1CN1CCOCC1 | -5.4 | .
O=C(CS(=O)(=O)Cc1ccccc1)Nc1nc2cc3c(cc2s1)OCO3 | 8.7 | 0.0
